# Test results: PubChem BioAssay (NCI)
# About 83,000 compounds went through this panel and 20% of them were active in at least one assay; those are over-represented in the sample as a whole.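 Assay: single dose, 48 h. Readout: percent growth (0 = no net growth; negative = cell death). Active: <10.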 Calls of active or inactive are those of the source.
# How the values were obtained:
# Assay in all cases: NCI-60 one-dose screen, 48 h (100 = growth as untreated, 0 = no growth, -100 = all killed)
# Conditions in all cases: 10 µM unless noted
# [1] = test system: DU-145 prostate
# [2] = test system: K-562 leukemia
# [3] = test system: MALME-3M melanoma
# [4] = test system: MDA-MB-231 breast
# [5] = test system: RXF 393 renal
# [6] = test system: SF-268 CNS
# [7] = test system: SF-295 CNS
# [8] = test system: SF-539 CNS
# [9] = test system: UACC-257 melanoma
# [10] = test system: M14 melanoma
Compound,growth [1],growth [2],growth [3],growth [4],growth [5],growth [6],growth [7],growth [8],growth [9],growth [10]
COc1ccc(C(=O)N2c3ccccc3Sc3ccccc32)c(OC)c1,9.99% (active),10.5% (inactive),66.9% (inactive),38.4% (inactive),-0.69% (active),36.6% (inactive),11.6% (inactive),-18.8% (active),77% (inactive),-9.55% (active)
Cn1c(=O)c2nc(/C=C/c3ccccc3)c(=O)[nH]c2n(C)c1=S,113% (inactive),105% (inactive),105% (inactive),105% (inactive),118% (inactive),105% (inactive),99.8% (inactive),104% (inactive),112% (inactive),103% (inactive)
COc1ccc(/C=N/NC(=O)c2ccc(-n3cc(-c4ccccc4)nn3)cc2)cc1OC,103% (inactive),93.2% (inactive),77.8% (inactive),103% (inactive),110% (inactive),93.8% (inactive),97.7% (inactive),102% (inactive),103% (inactive),82.5% (inactive)
COc1ccccc1NC(=O)N=Nc1c(O)[nH]c2ccccc12,102% (inactive),91.2% (inactive),95.8% (inactive),82.7% (inactive),100% (inactive),99.1% (inactive),94.1% (inactive),98.3% (inactive),89% (inactive),95.1% (inactive)
Cc1ccc(-c2nc([P+](c3ccccc3)(c3ccccc3)c3ccccc3)c(S(=O)(=O)c3ccc(C)cc3)o2)cc1,25.5% (inactive),4.12% (active),-0.571% (active),3.47% (active),-28.6% (active),45.5% (inactive),81% (inactive),-65.6% (active),3.98% (active),19.3% (inactive)
COc1c(B(O)O)cccc1-c1nc2c(F)cc3[nH]ncc3c2c2c1CCCC2,7.77% (active),11.3% (inactive),-15.1% (active),12.4% (inactive),-45% (active),12.3% (inactive),7.58% (active),-28.3% (active),20.3% (inactive),11.3% (inactive)
C=C1C(=O)O[C@H]2[C@H]1CC/C(COC(=O)C(=O)c1cn(C)c3ccc(Cl)cc13)=C\CC[C@@]1(C)O[C@@H]21,-96% (active),3.09% (active),-65.6% (active),-68.7% (active),-97% (active),-65.1% (active),-65.4% (active),-70.9% (active),-84.1% (active),-77.3% (active)
CC1CCN(CCOc2ccc(CNc3ccc4nc(CCC5CCCCC5)[nH]c4c3)cc2)CC1,50.9% (inactive),-0.866% (active),-85.8% (active),0.0918% (active),2.71% (active),57.4% (inactive),-45.9% (active),-67.9% (active),-72.3% (active),-63.1% (active)
O=C(c1ccccc1)c1ccc(C2CCCCC2)cc1,106% (inactive),103% (inactive),87.4% (inactive),102% (inactive),100% (inactive),100% (inactive),94.3% (inactive),102% (inactive),105% (inactive),96.8% (inactive)
NC(=O)c1ccc(-c2c3ccccc3cc3c2ccc2ccccc23)cc1,53.3% (inactive),14% (inactive),54.7% (inactive),42.2% (inactive),23% (inactive),56% (inactive),46.1% (inactive),34.5% (inactive),52.4% (inactive),14.9% (inactive)
CCN1CCN(C(=O)[C@]23CCC(C)(C)C[C@@H]2C2=CC[C@@H]4[C@@]5(C)CCC(=O)C(C)(C)[C@@H]5CC[C@@]4(C)[C@]2(C)CC3)CC1,76.6% (inactive),21.1% (inactive),40.5% (inactive),56.5% (inactive),61% (inactive),41.5% (inactive),76.3% (inactive),48.9% (inactive),32.8% (inactive),57.1% (inactive)
Nc1nc2ccccc2c2c1S(=O)(=O)c1ccc(Cl)cc1C2=O,26.3% (inactive),11.5% (inactive),-21% (active),17.5% (inactive),10.2% (inactive),24.4% (inactive),31.8% (inactive),11.2% (inactive),24.7% (inactive),17.8% (inactive)
COc1ccc(C2=C(Br)C(=O)c3nc(C)ccc3C2=O)cc1,105% (inactive),36.7% (inactive),91.7% (inactive),73.2% (inactive),95.2% (inactive),94.6% (inactive),105% (inactive),94.8% (inactive),64.2% (inactive),92.8% (inactive)
C=C1CC[C@@H]2[C@](C)(COC(C)=O)[C@H](OC(C)=O)CC[C@@]2(C)[C@@H]1CC(Nc1ccc(S(=O)(=O)Nc2ncccn2)cc1)C1=CCOC1=O (stereo not given in full),14.9% (inactive),4.6% (active),-4.93% (active),-1.01% (active),-70% (active),18.3% (inactive),68% (inactive),-69% (active),16.6% (inactive),4.76% (active)
C/C(Cc1ccc(Cl)cc1)=C(\c1ccc(O)cc1)c1ccc(Cl)cc1,101% (inactive),89.3% (inactive),82.5% (inactive),96.6% (inactive),100% (inactive),95% (inactive),95.1% (inactive),107% (inactive),98.2% (inactive),83.7% (inactive)
COc1cc(-c2nccc3[nH]c(-c4ccc5cc[nH]c5c4)nc23)cc(OC)c1OC,18.2% (inactive),-14.4% (active),21.7% (inactive),-20.3% (active),18% (inactive),19.3% (inactive),-59.4% (active),-19.5% (active),29.6% (inactive),4.35% (active)
COCCOc1cc2ncnc(N3CCN(c4cc(S(C)(=O)=O)c(C)cc4Cl)CC3)c2cc1OCCOC,96.8% (inactive),88.9% (inactive),87% (inactive),96% (inactive),99.7% (inactive),91.8% (inactive),90.5% (inactive),92% (inactive),91.1% (inactive),111% (inactive)
CCOC(=O)c1c(NC(=O)c2ccc(Cl)cc2)sc2c(CN(C)C)c(O)ccc12,82% (inactive),8.81% (active),51.6% (inactive),56.4% (inactive),64.2% (inactive),78.5% (inactive),83.5% (inactive),56.7% (inactive),2.24% (active),-18.4% (active)
O=[N+]([O-])c1ccc(O)cc1Br,103% (inactive),93% (inactive),102% (inactive),95.4% (inactive),107% (inactive),99.6% (inactive),89.4% (inactive),91.6% (inactive),108% (inactive),96.2% (inactive)
O=C(CSC(=S)n1cnnc1)NC(=O)c1ccccc1,105% (inactive),89.8% (inactive),98.4% (inactive),112% (inactive),120% (inactive),98.6% (inactive),106% (inactive),100% (inactive),113% (inactive),98.1% (inactive)
COc1ccc(Nc2nnc(-c3ccc(OC)c(OC)c3)o2)cc1,90.9% (inactive),80.2% (inactive),106% (inactive),55.7% (inactive),102% (inactive),80.8% (inactive),101% (inactive),92.1% (inactive),102% (inactive),100% (inactive)
CCCCNCCCCCNc1cc(OC)cc2cccnc12,120% (inactive),76.8% (inactive),80.8% (inactive),87.3% (inactive),87.7% (inactive),95% (inactive),96.1% (inactive),92.8% (inactive),93.1% (inactive),97.1% (inactive)
C#CCOc1ccc2ncnc(Nc3ccc(NC(=O)C=C)cc3)c2c1,-29.8% (active),-35.7% (active),-74.4% (active),-71.7% (active),-80.6% (active),6.18% (active),83.2% (inactive),-10.4% (active),-26.3% (active),-52.4% (active)
OCCn1cc(-c2nc(-c3c[nH]c4ncccc34)cs2)c2ccccc21,93.5% (inactive),54.2% (inactive),115% (inactive),66.4% (inactive),82.4% (inactive),84.1% (inactive),81.1% (inactive),88.5% (inactive),93.1% (inactive),97.7% (inactive)
CS(=O)(=O)Nc1cc(-c2ccc3ncnc(Nc4ccc5c(cnn5Cc5cccc(F)c5)c4)c3c2)cnc1Cl,16.2% (inactive),19.4% (inactive),-36.1% (active),1.43% (active),-25.7% (active),1.24% (active),6.42% (active),-16.6% (active),20.2% (inactive),1.49% (active)
